# Results reported in ChEMBL document CHEMBL4513216, “Probing the Open Global Health Chemical Diversity Library for Multistage-Active Starting Points for Next-Generation Antimalarials” (ACS Infect Dis, 2020).
# Hit rate of the full screen: of about 68,000 compounds, about 2,700 (4%) showed an effect of 50% or more. The sample holds strong results, similar compounds and a random draw of the others, so the mix is not that of the screen.
# System: Plasmodium berghei
# Assay: Screen against P. berghei liver stage (PbLuc), transformed with Luciferase, at 2uM
# Type: functional, HepG2
# Settings: tested at 2 uM
row,Compound,INHIBITION
1,Cc1noc(-c2ccc(N3CCCC(C(=O)O)C3)nc2)n1 (stereo not drawn),25.69%
2,CCN1C(=O)C(c2ccccc2)CC12CCN(c1ncccn1)CC2 (stereo not drawn),30.4%
3,O=C(C1CCCO1)N1CCC2(CC1)COCCN(Cc1ccncc1)C2 (stereo not drawn),-66.98%
4,CC(CNCC1(S(C)(=O)=O)CCOCC1)c1ccc(F)cc1 (stereo not drawn),29.28%
5,CC1=Nc2c(c(O)nn2C2CCOCC2)C(c2cccnc2)S1 (stereo not drawn),18.76%
6,CCN(CC)CCSc1ncnc2[nH]ncc12,-57.02%
7,O=C(c1ccc2c(c1)OCO2)N1CCC[C@]2(C[C@H](OCC3CC3)CO2)C1,10.43%
8,Cc1nnc2n1CCN(CCOc1cccc(C#N)c1)C2,33.82%
9,CCC(CNC(=O)CCn1cncn1)N1CCc2ccccc2C1 (stereo not drawn),60%
10,CC(C)n1nc(CN2CCOCC2)c2c1CN(Cc1ccsc1)C2,72.91%
11,CC(C)(C)n1nnnc1CN(Cc1ccccc1)Cc1ccc(Cl)cc1,8.33%
12,CCn1[nH]c(C)c2c(C(F)(F)C(F)(F)F)cc(=O)nc1-2,1.01%
13,O=C([C@@H]1C[C@@H]2CCN(CCc3ccccc3)C[C@H]2O1)N1CCCC1,14.94%
14,CNC(=O)CN1CCCC1c1ccccc1Br (stereo not drawn),1.9%
15,COc1cccc(CN(C)CCCn2cnc3c(N)ncnc32)c1,-51.87%
16,COc1cc(NC(=O)c2nc3ccccc3n(C)c2=O)cc(OC)c1,-1.01%
17,CC1CN(CC(=O)Nc2nncs2)CCN1Cc1nccn1C (stereo not drawn),-11.91%
18,CCCc1nccn1-c1ccc(C(O)CN2CCOCC2)cc1 (stereo not drawn),62%
19,O=C(NC[C@]1(O)CCN(Cc2ccsc2)C[C@H]1O)c1c[nH]cn1,69.45%
20,COc1ccccc1CC(=O)NC1CCCc2cn[nH]c21 (stereo not drawn),-1.29%
21,COc1cc(F)cc(NC(=O)NCc2cccc(N(C)C)n2)c1,23.92%
22,COCCn1cc2c(n1)C(CNCc1ccsc1)OCC2 (stereo not drawn),30.19%

row,Compound,INHIBITION
1,COCCC1(CNC(=O)Nc2ccnc(C)c2)CCCC1,-37.69%
2,Cc1cc(N2CCN(Cc3ccccc3)CC(O)C2)nc(N)n1 (stereo not drawn),24.44%
3,O=C(c1ccco1)N1CCC2(CCC(=O)N2Cc2cccc(F)c2)CC1,33.16%
4,COCc1cn(CC2CCN(Cc3cc(C)[nH]n3)CC2)nn1,26.3%
5,COc1ccccc1C(=O)NC(CC(=O)O)c1cccs1 (stereo not drawn),24.31%
6,CC(C)CCN1CC2(CCN(C3CCCOC3)CC2)OC1=O (stereo not drawn),57.47%
7,O=C(NC1CCC1)[C@@H]1CCO[C@@H]2CCN(C3CCCC3)C[C@H]21,51.26%
8,CS(=O)(=O)NCc1cnc2n1CCN(Cc1cccnc1)CC2,8.36%
9,Cc1nc[nH]c1C(=O)N1CCCC2(CN(C)C(=O)O2)C1 (stereo not drawn),1.06%
10,CCN1CC2(CC1=O)CN(C(C)=O)CCN(S(=O)(=O)CC)C2 (stereo not drawn),-161.57%
11,Cc1cc(CNC(=O)CC2CN(C(=O)OC(C)(C)C)C2)ccc1F,21.97%
12,Cc1cccc(C2(CNC(=O)CCNS(C)(=O)=O)CCCC2)c1,3.9%
13,CC(=O)NCCCSC1CCN(c2c(F)cccc2F)C1=O (stereo not drawn),41.07%
14,CCOC(=O)N1CCN(C(=O)c2cc(-c3ccc(C)cc3)on2)CC1,21.28%
15,COc1ccc(OC2CCN(C(=O)CCc3n[nH]c(C)n3)CC2)cc1,-2.77%
16,CN(C)C(=O)NC1COC2(CCN(Cc3ccc(N(C)C)cc3)CC2)C1 (stereo not drawn),53.98%
17,CNc1cc(C2CCCN2C(=O)CCc2ccccc2F)ccn1 (stereo not drawn),-34.8%
18,CS(=O)(=O)c1ccc(C(=O)N2CCCC(n3cncn3)C2)o1 (stereo not drawn),-15.41%
19,COc1ccccc1OCCCc1cncc(C(N)=O)c1,-69.92%
20,Cc1ccoc1C(=O)N1C[C@@H](OCC2CC2)[C@H]2OCCC[C@H]21,8.25%
21,COCCN1CCC2(CC1)CN(CCn1cccn1)C(=O)CO2,20.2%
22,COc1ccc(CNCc2ccnc(N3CCOCC3)c2)cc1OC,62.13%

row,Compound,INHIBITION
1,COc1cccn(CC(=O)N2CCCC3(CCCCC3)C2)c1=O,26.14%
2,c1cc(CN2CCOCC3(CCN(CC4CCOCC4)CC3)C2)ccn1,26.76%
3,O=C(NC[C@H]1OC[C@@H]2CN(Cc3ccco3)CC[C@@H]21)c1cscn1,66.46%
4,Cn1ccnc1CN1CCN(CC(O)c2ccc(F)c(F)c2)CC1 (stereo not drawn),56.67%
5,CC(C)(Cn1cnc(-c2ccccc2)c1-c1ccco1)N1CCOCC1,-9.41%
6,O=C(NCc1noc(C2CCCO2)n1)c1cn2ccsc2n1 (stereo not drawn),22.09%
7,Cn1ccnc1CC1CCCN(Cc2noc(C3CC3)n2)C1 (stereo not drawn),11.24%
8,Clc1ccccc1OC1CN(CC2CCOC2)C1 (stereo not drawn),-14.36%
9,O=C(NC1CCCN(c2ccccc2Cl)C1)c1nc(=O)[nH][nH]1 (stereo not drawn),8.05%
10,CS(=O)(=O)N1CCCC(Cc2ccnc(Nc3ccccn3)c2)C1 (stereo not drawn),3.38%
11,O=C(c1cccc(F)c1)N1CCC2(CC1)CN(c1ccccn1)CCO2,-29.13%
12,O=C(C1CC(c2ccccc2)=NO1)N1CCCCc2ccccc21 (stereo not drawn),24.84%
13,COC(=O)N1CCCN(C(=O)c2cccc3cccnc23)CC1,5.72%
14,CC(CO)N(C)C(=O)c1cn(-c2ccc(Br)cc2)cn1 (stereo not drawn),-33.03%
15,COCCN1CCCC2(CCN(c3nccc4ccccc34)C2)C1=O (stereo not drawn),50.61%
16,CCOc1ccc(Br)cc1C1CCCN1 (stereo not drawn),53.55%
17,Cc1cccc2nc(C(=O)N3CCCC[C@]4(C)NC(=O)CCC[C@H]34)cn12,29.06%
18,Cc1cc(C(=O)NCC2CCS(=O)(=O)C2)ccc1NC(=O)c1ccco1 (stereo not drawn),-34.12%
19,CC(CC(=O)Nc1ncn(CC(=O)NCc2ccccc2)n1)C1CC1 (stereo not drawn),-1.21%
20,CN1CCN(C(=O)C[C@@H]2COC[C@H]3CN(c4ccncn4)C[C@@H]23)CC1,-69.07%
21,COC(=O)CNC(=O)CSCc1nc(O)c2cc(C)sc2n1,-2.99%
22,Cc1csc(N2CCN(Cc3ccccn3)CC2C)n1 (stereo not drawn),-13.94%

row,Compound,INHIBITION
1,CCCNC(=O)Cn1cc(-c2ccccc2)cn1,-14.11%
2,CC(C)Oc1ncnc2c1CCN(Cc1ccco1)CC2,27.44%
3,Cc1noc(C)c1CN1CCN(c2ccnc(-c3ccccc3)n2)CC1,-5.53%
4,COCc1nc(C(=O)NS(=O)(=O)c2c(C)c(C)cc(C)c2C)cs1,18.85%
5,CSc1ccc(NCC(=O)NC(=O)NCC(F)(F)F)cc1F,18.63%
6,COc1cccc(-c2cc(NCC(=O)O)nc3[nH]ccc23)n1,74.44%
7,c1ccc(-c2cc(CN3C[C@H]4CC[C@@H](C3)N(CC3CCC3)C4)on2)cc1,34.16%
8,O=C(NC1CCCC1)[C@@H]1C[C@@H]2CCN(Cc3ccoc3)C[C@H]2O1,3.18%
9,CCN(C)Cc1n[nH]c(=O)n1-c1cc(F)ccc1C,5.78%
10,Cc1cccc2[nH]c(-c3cn(C4CCNCC4)nn3)nc12,57.92%
11,Cn1cc(N2CCC(NC(=O)c3c(F)cccc3Cl)C2=O)cn1 (stereo not drawn),50.98%
12,CCN(CC1CCOC1)C(=O)c1cccnc1N1CCOCC1 (stereo not drawn),53.03%
13,Cc1nc(CN2CCCC(NCCCOc3ccc(F)cc3)C2)no1 (stereo not drawn),4.18%
14,CCNc1cc2c(nn1)CCN(C(=O)C(C)c1c(C)noc1C)C2 (stereo not drawn),-45.83%
15,CCn1nccc1CNc1nc(N)nc2c1nc(C)n2C,14.79%
16,c1ccc(Oc2cccc(OC34CCCN(CC3)C4)c2)cc1 (stereo not drawn),43.72%
17,COc1ccc(CN2CCC(c3cc(O)nc(C)n3)C2)c(F)c1 (stereo not drawn),-30.34%
18,CCOc1nnc(CN2CCC(c3nc4ccccc4[nH]3)CC2)s1,28.42%
19,CC(C)c1nnc(N2C[C@H]3CC[C@@H](C2)N(Cc2ccccc2)C3)s1,-23.49%
20,Cn1cc(CN2CCc3nc4sccc4c(=O)n3CC2)cn1,35.7%
21,CCc1nc(CN2CCCN(C(=O)c3ccccc3)CC2)cs1,-10.44%
22,O=C(NCc1cc[nH]n1)N1CCN(c2ncccn2)CC1,-23.42%

row,Compound,INHIBITION
1,CCC(CC)C(=O)N1CCOC2(COCCN(CC(=O)NC)C2)C1 (stereo not drawn),48.52%
2,COCCC(=O)N1CC[C@@H]2O[C@@H](C)C[C@H]2C1,22.01%
3,Cc1[nH]ncc1C(=O)N(CC(C)C)CC(O)c1ccc(F)cc1 (stereo not drawn),25.65%
4,Cc1noc(C)c1CN1CC2(CCCCN2c2cncnc2)CC1=O (stereo not drawn),50.32%
5,O=C1CC[C@@H]2[C@@H](CCN2C(=O)c2ccsc2)N1Cc1ccncc1,37.48%
6,CC(C)N1CCCn2nc(C(=O)NCCc3ccccn3)cc2C1,-31.6%
7,CC(C)NS(=O)(=O)c1cc(C(=O)O)cc(-c2ccc(CN(C)C)cc2)c1,15.42%
8,CCN1CCN(c2ncc3c(=O)n(Cc4ccco4)ccc3n2)CC1,-20.72%
9,CSCC(C)(O)CNS(=O)(=O)c1cccc(Cl)c1 (stereo not drawn),56.89%
10,O=C(NCC1CC1)c1n[nH]c2c1CNCC2,5.69%
11,CN(C)CC(=O)N1CCCC2(CCC(=O)N(CCc3c[nH]cn3)C2)C1 (stereo not drawn),38.93%
12,Cc1cc(C)c(CNC(=O)Cc2ccc3c(c2)CCCC3)c(=O)[nH]1,4.18%
13,CCCS(=O)(=O)N1C[C@@H]2C[C@H](C(=O)N3CCOCC3)[C@H](C1)O2,32.59%
14,Cc1noc(C)c1CNc1cccc(C(=O)N2CCCC(O)C2)c1 (stereo not drawn),-82.3%
15,CCCNC(=O)c1cc(C2CCCN(Cc3ccccn3)C2)no1 (stereo not drawn),72.41%
16,COCCN1C[C@H]2[C@@H](C1)N(C(=O)CCc1ccccc1)CC[C@H]2OC,25.02%
17,COC1COC2(CCN(Cc3ccc4c(c3)OCO4)CC2)C1 (stereo not drawn),22.16%
18,COCCOCC(=O)Nc1cc(C)ccc1F,12.56%
19,CN(Cc1ccc(F)cc1)CC1(O)CCN(C(=O)c2cccn2C)C1 (stereo not drawn),-12.09%
20,CCCS(=O)(=O)N1CCC2(CC1)CN(c1ccccn1)CCO2,72.41%
